Screens (PubChem)
TDP1 block = qHTS Assay for Inhibitors of Tyrosyl-DNA Phosphodiesterase (TDP1) | Potency, µM (highest dose often 130 µM), for inactives: at the top dose activity change, negative = inhibition, hits mostly inhibitors | AID 485290, 2010 | recombinant TDP1, AlphaScreen DNA substrate cleavage | actives 0.28% (n = 350,000) | Tyrosyl-DNA phosphodiesterase 1 (Homo sapiens), Q9NUW8; further: on the % scale 0 is the no-effect control and ±100 the full control effect; nearly all actives have a fitted effect of over 40% in size
Target sequence (Q9NUW8 whole entry, looked up): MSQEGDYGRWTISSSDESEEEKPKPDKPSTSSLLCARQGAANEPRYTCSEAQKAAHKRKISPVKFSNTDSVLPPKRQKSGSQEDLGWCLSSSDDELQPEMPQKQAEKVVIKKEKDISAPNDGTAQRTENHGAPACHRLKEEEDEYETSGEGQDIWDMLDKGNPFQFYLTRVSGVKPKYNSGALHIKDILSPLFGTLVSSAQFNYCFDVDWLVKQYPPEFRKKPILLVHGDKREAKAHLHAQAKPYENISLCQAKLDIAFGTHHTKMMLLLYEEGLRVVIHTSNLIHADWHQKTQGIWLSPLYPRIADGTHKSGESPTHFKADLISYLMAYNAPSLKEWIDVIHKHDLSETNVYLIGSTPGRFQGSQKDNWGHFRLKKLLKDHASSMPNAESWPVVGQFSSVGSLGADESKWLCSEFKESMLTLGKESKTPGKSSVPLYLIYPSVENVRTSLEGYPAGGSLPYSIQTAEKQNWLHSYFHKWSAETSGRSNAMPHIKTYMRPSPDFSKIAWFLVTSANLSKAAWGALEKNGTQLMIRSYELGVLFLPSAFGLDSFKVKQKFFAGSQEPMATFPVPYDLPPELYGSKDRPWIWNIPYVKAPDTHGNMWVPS
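Signal: AlphaScreen proximity between streptavidin donor and anti-FITC acceptor beads on intact substrate. Reaction: Tdp1 1 nM, substrate 15 nM final, 5 min RT after 15 min compound preincubation.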
TDP1 cell CPT = qHTS for Inhibitors of human tyrosyl-DNA phosphodiesterase 1 (TDP1): qHTS in cells in presence of CPT. chicken DT40 Tdp1-/-;hTDP1 cells + 20 nM CPT, ATP luminescence, 48 h. Potency, µM (titrated, usually from 46.2 µM), inactives show at the highest dose activity change, negative = growth inhibition, usual class: inhibitors. actives 12% (n = 420,000). AID 686979, 2013; further: on the % scale 0 is the no-effect control and ±100 the full control effect; nearly all actives have a fitted effect of over 55% in size
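Chicken DT40 Tdp1-/- cells complemented with human TDP1, 400 cells/well, exposed to compounds plus 20 nM camptothecin for at least 48 h at 37 C; viability read as ATP content by CellTiter-Glo luminescence.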
DT40 TDP1 no CPT = qHTS for Inhibitors of human tyrosyl-DNA phosphodiesterase 1 (TDP1): qHTS in cells in absence of CPT. DT40 Tdp1-/- hTDP1 cells, no CPT, ATP luminescence, 48 h. Potency, µM (highest dose often 46.2 µM), inactives show at the highest dose activity change, negative = growth inhibition, most hits filed as inhibitors. actives 15% (n = 420,000); further: on the % scale 0 is the no-effect control and ±100 the full control effect; nearly all actives have a fitted effect of over 55% in size
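A cellular qHTS used chicken DT40 cells lacking endogenous Tdp1 but carrying stably transfected human TDP1. Compounds were applied without camptothecin, and cell growth kinetics were judged by ATP-dependent luminescence after ≥48 hr.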
ClpP mod = qHTS Assay for Activators of ClpP | ATP-dependent Clp protease proteolytic subunit (Bacillus subtilis (strain 168)), P80244 | purified B. subtilis ClpP, FRET peptide cleavage, 20 min | actives 1.9% (n = 340,000) | AID 651965, 2013 | Potency, µM (highest dose often 57.5 µM), inactives show top-dose activity change, negative = active; active means well fitted falling curve with a large enough effect; inconclusive means small, poorly fitted or top-dose-only effect; inactive means no such curve, though single readings can be large or run the other way; further: the source files actives as falling curves though it sought activators and does not explain the sign; nearly all actives have a fitted effect of over 65% in size
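ClpP 10 microg/mL final, pH 8 Tris/KCl buffer with BSA, glycerol, Tween-20; compound pinned in; FRET-FV substrate; RT 20 min; Ex320/Em430; ΔFRET vs ADEP 5.8 microM, DMSO, no enzyme.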
An asterisk follows results filed as active; [ ] = remark or other dose. Rows were chosen to be rich in hits. Some 17% of all compounds tested hit in one or more screens of this group. Unless noted, the call rests on the fitted dose curve; in most records, active means well fitted curve in the direction sought with a large enough effect; inconclusive means small, poorly fitted or top-dose-only effect, or another doubt; inactive means no such curve, though single readings can be large; an effect the other way counts as inactive or inconclusive. Potency means the concentration at half of the fitted maximal effect.

Screening COc1ccc(CNC(=O)Cn2cc(C)c(=O)[nH]c2=O)cc1 returned TDP1 cell CPT 4%, DT40 TDP1 no CPT -3% and ClpP mod 1%.
COC1=CC(=NCl)C=CC1=NCl was read as TDP1 cell CPT 21µM*, DT40 TDP1 no CPT 16µM* and ClpP mod 1%.
`C=CCn1c(O)c(N=Nc2ccccc2C)c2ccccc21` gave TDP1 block 4%, TDP1 cell CPT 18µM* and DT40 TDP1 no CPT inconclusive.
`O=C(COc1ccc2c(c1)CCC2)Nc1ccccn1` gave TDP1 block -5%, TDP1 cell CPT -9%, DT40 TDP1 no CPT -2% and ClpP mod 2%.
For Cc1cc(/C=C2/NC(=O)N(c3ccccc3)C2=O)c(C)n1-c1cccnc1 the results were TDP1 block 11%, TDP1 cell CPT 26µM* and DT40 TDP1 no CPT inconclusive.
For O=C(COc1ccccc1)NCC(c1ccc(Cl)cc1)N1CCCCC1 (stereo not given) the results were TDP1 block 6%, TDP1 cell CPT inconclusive, DT40 TDP1 no CPT inconclusive and ClpP mod 2%.
For CCOC(=O)N1CCN(C(=O)C[C@@H]2C[C@@]3(C(=O)OC)CCCCC=C3N(CCc3ccc(OC)c(OC)c3)C2=O)CC1 the results were TDP1 cell CPT inconclusive, DT40 TDP1 no CPT inconclusive and ClpP mod -2%.
Screening CCOC(=O)N1CCN(C(=O)c2ccc3c(c2)N=C(CC)c2cc(C)ccc2S3)CC1 returned TDP1 block 6%, TDP1 cell CPT 16µM*, DT40 TDP1 no CPT 10µM* and ClpP mod 1%.
Screening CCOC(=O)CN1C(C(=O)c2ccccc2)=C(OC(=O)c2ccccc2)c2ccccc2S1(=O)=O returned TDP1 block 2%, TDP1 cell CPT 21µM*, DT40 TDP1 no CPT 26µM* and ClpP mod 0%.
`Cc1ccc(-c2nc(S(=O)(=O)c3ccc(Cl)cc3)c(N3CCCCC3)o2)cc1` gave TDP1 block 2%[12.3 µM], TDP1 cell CPT -11%, DT40 TDP1 no CPT inconclusive and ClpP mod -2%.
`C[C@@H](C(=O)NCCc1c[nH]c2ccccc12)[C@@H]1C[C@@]1(C)[C@@H](NC(=O)OCc1ccccc1)c1ccccc1` gave TDP1 block 4%, TDP1 cell CPT 13µM*, DT40 TDP1 no CPT 18µM* and ClpP mod -9%.
`Cc1nc2ccccc2n1Cc1ccccc1` gave TDP1 cell CPT 16µM*, DT40 TDP1 no CPT inconclusive and ClpP mod -1%.
Screening CCOCCCn1c(SCC(=O)Nc2ccccc2CC)nc2ccccc2c1=O returned TDP1 block 0%, TDP1 cell CPT 16µM*, DT40 TDP1 no CPT 16µM* and ClpP mod -4%.
For Cn1c(N2CCCC2)nc2c1c(=O)n(Cc1ccc(Cl)cc1)c(=O)n2C the results were TDP1 block 2%, TDP1 cell CPT inconclusive, DT40 TDP1 no CPT inconclusive and ClpP mod 1%.
CC(=O)NCCn1c(SCC(=O)NC2CCCCC2)nc2ccccc2c1=O was read as TDP1 block 3%, TDP1 cell CPT 12%, DT40 TDP1 no CPT -3% and ClpP mod 32µM*.
For COc1ccc(C2CC(=O)N(Cc3ccccc3)c3c2c(C)nn3-c2nc(C)cc(C)n2)c(OC)c1 (stereo not given) the results were TDP1 block -1%, TDP1 cell CPT inconclusive, DT40 TDP1 no CPT inconclusive and ClpP mod 2%.
`Cc1ccc(S(=O)(=O)CCC(=O)N(Cc2nnc(-c3ccc(Cl)cc3)o2)C2CC2)cc1` gave TDP1 block 2%, TDP1 cell CPT inconclusive, DT40 TDP1 no CPT inconclusive and ClpP mod -11%.
For C[C@@H]1CN([C@H](C)CO)C(=O)c2cccc(NC(=O)Nc3ccc(F)cc3)c2O[C@H]1CN(C)C(=O)Nc1ccc(C(F)(F)F)cc1 the results were TDP1 block 1%, TDP1 cell CPT inconclusive, DT40 TDP1 no CPT inconclusive and ClpP mod 0%.
For Cc1ccc(CSc2cn(CC(=O)N3CCCCC3)c3ccccc23)cc1 the results were TDP1 block -5%, TDP1 cell CPT inconclusive, DT40 TDP1 no CPT 23µM* and ClpP mod -4%.
Screening CNC(=O)c1sccc1SCc1c(Cl)cccc1Cl returned TDP1 block 0%, TDP1 cell CPT inconclusive, DT40 TDP1 no CPT inconclusive and ClpP mod 1%.
For O=C1CCCN1c1nccs1 the results were TDP1 block -2%, TDP1 cell CPT -7% and DT40 TDP1 no CPT -18%.
For O=C1CC(C(=O)Nc2ccc(O)c(C(=O)O)c2)C(c2ccccc2)O1 (stereo not given) the results were TDP1 block -9%, TDP1 cell CPT -22%, DT40 TDP1 no CPT -3% and ClpP mod 25µM*.
Screening COc1ccc(CCNC(=O)C(=O)NCC2CCCN2S(=O)(=O)c2ccccc2)cc1OC (stereo not given) returned TDP1 cell CPT inconclusive, DT40 TDP1 no CPT 13µM* and ClpP mod -6%.
Screening COc1ccc(Sc2cc(C(F)(F)F)nc(-c3ccccn3)n2)cc1 returned TDP1 block -2%, TDP1 cell CPT -25%, DT40 TDP1 no CPT -2% and ClpP mod -1%.
`O=c1[nH]c(=O)n(Cc2ccccc2)c2c1C(C(F)(F)F)(C(F)(F)F)N=C(c1ccco1)N2` gave TDP1 block 0%, TDP1 cell CPT inconclusive, DT40 TDP1 no CPT inconclusive and ClpP mod -2%.
Screening CCN(C(=O)CSc1nc2cc(C(=O)O)ccc2c(=O)n1Cc1ccccc1)c1ccccc1 returned TDP1 cell CPT -9%, DT40 TDP1 no CPT -2% and ClpP mod -7%.
Screening COc1ccc(CN(CC(=O)NC2CCCC2)C(=O)c2ccc(-c3ccccc3)[nH]2)cc1 returned TDP1 block 8%, TDP1 cell CPT -28% and DT40 TDP1 no CPT inconclusive.
For CC1CN(CCC(=O)N2CCCC(C(=O)c3nccn3C)C2)Cc2cc(Cl)ccc2O1 (stereo not given) the results were TDP1 cell CPT 23%[9.04 µM] and DT40 TDP1 no CPT -18%.
`CCOc1ccc(NC(=O)CN(C)C(=O)c2ccccc2OCCOc2ccccc2)cc1OCC` gave TDP1 block 3%, TDP1 cell CPT inconclusive, DT40 TDP1 no CPT 8.2µM* and ClpP mod -2%.
For COc1ccccc1CCn1cnc2c3cc(C)ccc3n(C)c2c1=O the results were TDP1 block -3%, TDP1 cell CPT 18µM*, DT40 TDP1 no CPT 12µM* and ClpP mod 35µM*.
O=C(CN1CCN(C(c2ccccc2)c2ccccc2)CC1)NC(=O)NCc1ccco1 was read as TDP1 block 5%, TDP1 cell CPT 21µM*, DT40 TDP1 no CPT inconclusive and ClpP mod -2%.
